# The full list was thinned out, with hits kept by preference.
# EZH2 inh = EZH2/PRC2 methyltransferase inhibitors, primary screen, biochemical, DELFIA time-resolved fluorescence, single point; Histone-lysine N-methyltransferase EZH2 (Homo sapiens), Q15910; PRC2 H3K27 methylation, DELFIA TRF, 1 h; inhibition, % at 12.5 µM; hit rate 0.35% among 57,000;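 active means mean inhibition of replicates at least 50% and every single replicate also reaching 50%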;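 further: dimethyl H3K27 on biotinylated H3 21-44 peptide detected by antibody; plate controls were median neutral control wells for no effect and median positive control wells for full effect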
# An asterisk follows results filed as active.
SMILES,EZH2 inh
CN(CC(=O)Nc1cc(Cl)ccc1O)S(=O)(=O)c1ccc(Cl)cc1,10
COc1ccc(OCc2nc3ccccc3n2Cc2ccccc2F)cc1,58*
O=C(CCCCCCC(=O)Nc1ccccc1O)N/N=C/c1ccc([N+](=O)[O-])s1,16
COc1ccc(-c2cc(=O)c3c(O)c(OC)c(O[C@H]4O[C@H](CO[C@@H]5O[C@@H](C)[C@H](O)[C@@H](O)[C@H]5O)[C@@H](O)[C@H](O)[C@H]4O)cc3o2)cc1,-1
COC(=O)[C@]1(Cc2ccccc2N=[N+]=[N-])N=C(c2ccc(OCCCO)cc2)O[C@@H]1c1ccccc1CN=[N+]=[N-],21
COc1ccc(NC(=O)CNC(=O)c2cccc(C)c2)cc1,11
CCOc1ccccc1C(=O)Nc1ccc(S(=O)(=O)Nc2nc(C)cc(C)n2)cc1,-4
O=C(CSc1nc(-c2ccccc2)cc(C(F)(F)F)n1)Nc1ccccc1Cl,42
CC(=O)c1ccc(NC(=O)CSc2nc(-c3ccccc3)c(C#N)c(=O)[nH]2)cc1,-8
COc1ccc(/C=C2/SC(=S)NC2=O)cc1COc1ccc(F)cc1F,92*
COc1c(O)cc2c(c1O)[C@H]1O[C@H](CO)[C@@H](O)[C@H](O)[C@@H]1OC2=O,8
CC(=O)N(Cc1ccc(C(C)C)cc1)c1ccc2oc(-c3ccccc3)nc2c1,58*
O=[N+]([O-])c1cccc(S(=O)(=O)NCCOc2cccc3cccnc23)c1,-5
COC(=O)c1ccccc1NC(=O)c1ccc(Cl)c(S(=O)(=O)Nc2ccc(C)cc2C)c1,1
COc1ccc2c(c1)c(CC(=O)OCc1ccccn1)c(C)n2C(=O)c1ccc(Cl)cc1,56*
O=C(CN1C(=O)c2cccc3cccc1c23)Nc1ccccc1C(=O)N1CCOCC1,-9
CCOC(=O)c1c(NC(=O)CSc2nc(C)ccc2C#N)sc2c1CCC2,31
O=C(Cn1cnc2sc3c(c2c1=O)CCCC3)Nc1ccccc1Br,6
O=C1C[C@@H](c2ccc(O)cc2)Oc2cc(O)c([C@@H]3O[C@H](CO)[C@@H](O)[C@H](O)[C@H]3O)c(O)c21,-34
COc1ccc(-c2ccc(CCC(=O)O)n2-c2ccc(N(C)C)cc2)cc1,1
O=S1(=O)N=C(N(CCO)c2ccc(Cl)cc2)c2ccccc21,7
C[C@@H]1O[C@@H](O[C@@H]2CC[C@@]3(C)C(CC[C@]4(C)C3CC=C3[C@@H]5CC(C)(C)CC[C@]5(C(=O)O[C@@H]5O[C@H](CO)[C@@H](O)[C@H](O)[C@H]5O)CC[C@]34C)[C@]2(C)CO)[C@H](O)[C@H](O[C@@H]2OC[C@@H](O)[C@H](O)[C@H]2O)[C@H]1O (some centres undefined),-5
COc1ccc(F)cc1S(=O)(=O)NCc1cccnc1,11
O=C1O[C@H](c2ccccc2)[C@H](c2ccccc2)N2[C@H]1[C@@H](C(=O)O)[C@]1(C(=O)Nc3ccc(C#CC4(O)CCCCCC4)cc31)[C@H]2c1ccccc1OCCO,60*
Cc1ccc(-n2c(SCC(=O)Nc3c(F)cc(F)cc3Br)nc3ccccc3c2=O)cc1,12
SMILES,EZH2 inh
O=C(CN1C2=NCCN2c2ccccc21)c1ccc(Cl)cc1Cl,-12
CC1=C(C(=O)Nc2ccccc2)C(c2ccccc2OCc2ccccc2)n2nnnc2N1 (centres undefined),-4
O=C(OC1C(c2c(O)cc(O)c(C(=O)c3ccc(O)cc3)c2O)OC(CO)C(O)C1O)c1cc(O)c(O)c(O)c1 (centres undefined),56*
Cc1ccc(S(=O)(=O)N2CCN(c3ccc([N+](=O)[O-])c(NCc4ccco4)c3)CC2)cc1C,15
N#Cc1c(NC(=O)CSc2n[nH]c(-c3ccc(Cl)cc3Cl)n2)sc2c1CCCC2,52*
Cc1c(Br)c([N+](=O)[O-])nn1CC(=O)Nc1ccc(F)cc1,-4
COc1c2ccoc2cc2oc(=O)ccc12,52*
O=C1CCCc2c1n(CCN(Cc1ccccc1)Cc1ccccc1)c1ccc(Cl)cc21,-6
CCn1c(SCC(=O)c2cccc([N+](=O)[O-])c2)nnc1-c1ccccc1F,9
Cc1ccc(CCC(=O)Nc2cc(Cl)cc(Cl)c2)o1,33
COc1ccc([Si](C)(C)[C@@H]2[C@@H](CCO)O[C@]3(C(=O)N(C)c4ccccc43)[C@H]2C)cc1,12
Cc1cc(=O)n2c3ccccc3n(CC(O)Cn3ccnc3)c2c1C#N (centres undefined),-16
O=C(COc1ccccc1)Nc1ccc2oc(-c3ccc(Cl)cc3)nc2c1,-12
Cc1ccc2c(CC(=O)NCc3ccco3)coc2c1C,-10
COc1ccc(OC)c(NC(=O)COc2ccc(C(C)(C)C)cc2)c1,35
COc1ccc(-c2coc3c(OC)c(OC)cc(OC)c3c2=O)cc1,7
